# Measurements reported in the supplement of paper PMC4466140.
# Key:
# Experiment in all cases: SPOT peptide array binding signal intensity (averaged, normalized) (arbitrary units (background-subtracted, floor 0; scale differs between SH3 domains)); higher = stronger binding of the SH3 domain to the peptide
# [1] = target: CaNbp2
# Summary of the method: (§1)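 Binding signal refers to normalized, background-subtracted spot intensity averaged over replicates, expressed in arbitrary units that differ between domains. GST-fused SH3 domains from four yeast species were incubated at 10 μg/ml overnight at 4°C on cellulose membranes of synthetic 15-mer peptides with cysteines replaced by serines. Bound protein was detected with anti-GST antibody, an HRP anti-mouse secondary and luminol, and quantified with Genespotter.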
# [2] = target: CaRvs167
# Summary of the method: as §1
# [3] = target: CaRvs167-3
# Summary of the method: as §1
# [4] = target: CaSho1
# Summary of the method: as §1
# [5] = target: CaSla1-D1-D2
# Summary of the method: as §1
# [6] = target: CaSla1-D3
# Summary of the method: as §1
# [7] = target: ScAbp1
# Summary of the method: as §1
# [8] = target: ScBbc1
# Summary of the method: as §1
# [9] = target: ScBem1-D1
# Summary of the method: as §1
# [10] = target: ScBzz1-D1
# Summary of the method: as §1
# [11] = target: ScBzz1-D2
# Summary of the method: as §1
# [12] = target: ScCyk3
# Summary of the method: as §1
# [13] = target: ScFus1
# Summary of the method: as §1
# [14] = target: ScHof1
# Summary of the method: as §1
# [15] = target: ScHse1
# Summary of the method: as §1
# [16] = target: ScLsb1
# Summary of the method: as §1
# [17] = target: ScLsb2
# Summary of the method: as §1
# [18] = target: ScLsb3
# Summary of the method: as §1
# [19] = target: ScLsb4
# Summary of the method: as §1
# [20] = target: ScMyo3
# Summary of the method: as §1
# [21] = target: ScMyo5
# Summary of the method: as §1
# [22] = target: ScNbp2
# Summary of the method: as §1
# [23] = target: ScPex13
# Summary of the method: as §1
# [24] = target: ScRvs167
# Summary of the method: as §1
# [25] = target: ScSho1
# Summary of the method: as §1
# [26] = target: ScSla1-D1-D2
# Summary of the method: as §1
# [27] = target: ScSla1-D3
# Summary of the method: as §1
# [28] = target: SpAbp1-D1
# Summary of the method: as §1
# [29] = target: SpBbc1
# Summary of the method: as §1
# [30] = target: SpBzz1-D1
# Summary of the method: as §1
# [31] = target: SpBzz1-D2
# Summary of the method: as §1
# [32] = target: SpCyk3
# Summary of the method: as §1
# [33] = target: SpHof1
# Summary of the method: as §1
# [34] = target: SpHof1-2
# Summary of the method: as §1
# [35] = target: SpHof1-3
# Summary of the method: as §1
# [36] = target: SpHse1
# Summary of the method: as §1
# [37] = target: SpLsb1
# Summary of the method: as §1
# [38] = target: SpLsb4
# Summary of the method: as §1
# [39] = target: SpMyo1
# Summary of the method: as §1
# [40] = target: SpNbp2
# Summary of the method: as §1
# [41] = target: SpPex13
# Summary of the method: as §1
# [42] = target: SpRvs167
# Summary of the method: as §1
# [43] = target: SpSla1-D1-D2
# Summary of the method: as §1
# [44] = target: SpSla1-D3
# Summary of the method: as §1
# [45] = target: AgAbp1
# Summary of the method: as §1
# [46] = target: AgBbc1
# Summary of the method: as §1
# [47] = target: AgBem1-D1
# Summary of the method: as §1
# [48] = target: AgBzz1-D1
# Summary of the method: as §1
# [49] = target: AgBzz1-D2
# Summary of the method: as §1
# [50] = target: AgCyk3
# Summary of the method: as §1
# [51] = target: AgFus1
# Summary of the method: as §1
# [52] = target: AgHof1
# Summary of the method: as §1
# [53] = target: AgHse1
# Summary of the method: as §1
# [54] = target: AgLsb1
# Summary of the method: as §1
# [55] = target: AgLsb4
# Summary of the method: as §1
# [56] = target: AgMyo5
# Summary of the method: as §1
# [57] = target: AgNbp2
# Summary of the method: as §1
# [58] = target: AgRvs167
# Summary of the method: as §1
# [59] = target: AgSho1
# Summary of the method: as §1
# [60] = target: AgSla1-D1-D2
# Summary of the method: as §1
# [61] = target: AgSla1-D3
# Summary of the method: as §1
# [62] = target: CaAbp1-D1
# Summary of the method: as §1
# [63] = target: CaAbp1-D2
# Summary of the method: as §1
# [64] = target: CaBbc1
# Summary of the method: as §1
# [65] = target: CaBem1-D1
# Summary of the method: as §1
# [66] = target: CaBzz1-D1
# Summary of the method: as §1
# [67] = target: CaBzz1-D2
# Summary of the method: as §1
# [68] = target: CaCyk3
# Summary of the method: as §1
# [69] = target: CaFus1
# Summary of the method: as §1
# [70] = target: CaHof1
# Summary of the method: as §1
# [71] = target: CaHse1
# Summary of the method: as §1
# [72] = target: CaLsb1
# Summary of the method: as §1
# [73] = target: CaLsb4
# Summary of the method: as §1
# [74] = target: CaMyo5
# Summary of the method: as §1
binder,measurement,setting,value
ATKSASPTLPTRRSR,SPOT peptide array binding signal intensity,[1],77
same,SPOT peptide array binding signal intensity,[2],607
same,SPOT peptide array binding signal intensity,[3],9.25
same,SPOT peptide array binding signal intensity,[4],23
same,SPOT peptide array binding signal intensity,[5],1430
same,SPOT peptide array binding signal intensity,[6],1.75
same,SPOT peptide array binding signal intensity,[7],192
same,SPOT peptide array binding signal intensity,[8],405
same,SPOT peptide array binding signal intensity,[9],30
same,SPOT peptide array binding signal intensity,[10],95
same,SPOT peptide array binding signal intensity,[11],52
same,SPOT peptide array binding signal intensity,[12],32
same,SPOT peptide array binding signal intensity,[13],14
same,SPOT peptide array binding signal intensity,[14],3.5
same,SPOT peptide array binding signal intensity,[15],172
same,SPOT peptide array binding signal intensity,[16],651
same,SPOT peptide array binding signal intensity,[17],13.5
same,SPOT peptide array binding signal intensity,[18],5480
same,SPOT peptide array binding signal intensity,[19],2750
same,SPOT peptide array binding signal intensity,[20],1.5
same,SPOT peptide array binding signal intensity,[21],5
same,SPOT peptide array binding signal intensity,[22],63.5
same,SPOT peptide array binding signal intensity,[23],511
same,SPOT peptide array binding signal intensity,[24],1320
same,SPOT peptide array binding signal intensity,[25],65.5
same,SPOT peptide array binding signal intensity,[26],726
same,SPOT peptide array binding signal intensity,[27],25.8
same,SPOT peptide array binding signal intensity,[28],356
same,SPOT peptide array binding signal intensity,[29],27
same,SPOT peptide array binding signal intensity,[30],366
same,SPOT peptide array binding signal intensity,[31],1
same,SPOT peptide array binding signal intensity,[32],3
same,SPOT peptide array binding signal intensity,[33],732
same,SPOT peptide array binding signal intensity,[34],83
same,SPOT peptide array binding signal intensity,[35],110
same,SPOT peptide array binding signal intensity,[36],77
same,SPOT peptide array binding signal intensity,[37],90
same,SPOT peptide array binding signal intensity,[38],7440
same,SPOT peptide array binding signal intensity,[39],46.8
same,SPOT peptide array binding signal intensity,[40],21.5
same,SPOT peptide array binding signal intensity,[41],17
same,SPOT peptide array binding signal intensity,[42],2470
same,SPOT peptide array binding signal intensity,[43],334
same,SPOT peptide array binding signal intensity,[44],≤ 0
MPAPPPPPPPPPGAF,SPOT peptide array binding signal intensity,[45],≤ 0
same,SPOT peptide array binding signal intensity,[46],3.81e-06
same,SPOT peptide array binding signal intensity,[47],≤ 0
same,SPOT peptide array binding signal intensity,[48],≤ 0
same,SPOT peptide array binding signal intensity,[49],19.5
same,SPOT peptide array binding signal intensity,[50],≤ 0
same,SPOT peptide array binding signal intensity,[51],≤ 0
same,SPOT peptide array binding signal intensity,[52],51.2
same,SPOT peptide array binding signal intensity,[53],≤ 0
same,SPOT peptide array binding signal intensity,[54],≤ 0
same,SPOT peptide array binding signal intensity,[55],≤ 0
same,SPOT peptide array binding signal intensity,[56],822
same,SPOT peptide array binding signal intensity,[57],≤ 0
same,SPOT peptide array binding signal intensity,[58],≤ 0
same,SPOT peptide array binding signal intensity,[59],≤ 0
same,SPOT peptide array binding signal intensity,[60],≤ 0
same,SPOT peptide array binding signal intensity,[61],0.5
same,SPOT peptide array binding signal intensity,[62],18.5
same,SPOT peptide array binding signal intensity,[63],≤ 0
same,SPOT peptide array binding signal intensity,[64],0.25
same,SPOT peptide array binding signal intensity,[65],40
same,SPOT peptide array binding signal intensity,[66],970
same,SPOT peptide array binding signal intensity,[67],69.1
same,SPOT peptide array binding signal intensity,[68],≤ 0
same,SPOT peptide array binding signal intensity,[69],33
same,SPOT peptide array binding signal intensity,[70],≤ 0
same,SPOT peptide array binding signal intensity,[71],4.62
same,SPOT peptide array binding signal intensity,[72],≤ 0
same,SPOT peptide array binding signal intensity,[73],≤ 0
same,SPOT peptide array binding signal intensity,[74],66
same,SPOT peptide array binding signal intensity,[1],29
same,SPOT peptide array binding signal intensity,[2],≤ 0
same,SPOT peptide array binding signal intensity,[3],2.75
same,SPOT peptide array binding signal intensity,[4],13.8
same,SPOT peptide array binding signal intensity,[5],≤ 0
same,SPOT peptide array binding signal intensity,[6],≤ 0
same,SPOT peptide array binding signal intensity,[7],≤ 0
same,SPOT peptide array binding signal intensity,[8],≤ 0
same,SPOT peptide array binding signal intensity,[9],≤ 0
same,SPOT peptide array binding signal intensity,[10],27.5
same,SPOT peptide array binding signal intensity,[11],≤ 0
same,SPOT peptide array binding signal intensity,[12],≤ 0
same,SPOT peptide array binding signal intensity,[13],≤ 0
same,SPOT peptide array binding signal intensity,[14],≤ 0
same,SPOT peptide array binding signal intensity,[15],4.25
same,SPOT peptide array binding signal intensity,[16],≤ 0
same,SPOT peptide array binding signal intensity,[17],≤ 0
same,SPOT peptide array binding signal intensity,[18],≤ 0
same,SPOT peptide array binding signal intensity,[19],≤ 0
same,SPOT peptide array binding signal intensity,[20],1010
same,SPOT peptide array binding signal intensity,[21],634
same,SPOT peptide array binding signal intensity,[22],≤ 0
same,SPOT peptide array binding signal intensity,[23],71.9
same,SPOT peptide array binding signal intensity,[24],≤ 0
same,SPOT peptide array binding signal intensity,[25],5.75
same,SPOT peptide array binding signal intensity,[26],≤ 0
same,SPOT peptide array binding signal intensity,[27],0.125
same,SPOT peptide array binding signal intensity,[28],7
same,SPOT peptide array binding signal intensity,[29],≤ 0
same,SPOT peptide array binding signal intensity,[30],1360
